Inconclusive results are not listed. A call without a number means that no potency is given here. Calls of active or inactive are those of the source. The call rests on the fitted dose curve; in most records, active means well fitted cell-killing curve with a large enough effect; inconclusive means small, poorly fitted or top-dose-only effect; inactive means flat fitted curve, though single readings scatter.
Test: Cell Viability - LYMP2-013 (AID 970);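 further: cells exposed to compound for 24 h at 37 °C; nearly all actives have a fitted effect of over 55% in size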
Details: LYMP2-013 lymphoblastoid cells viability; series mostly up to 92.2 µM
From the text: NIH Chemical Genomics Center [NCGC]
NIH Molecular Libraries Screening Centers Network [MLSCN]
National Institutes of Environmental Health Sciences [NIEHS]
National Toxicology Program [NTP]
We have developed a 1536-well cell-based assay for quantitative high throughput screening (qHTS) against a number of cell lines to determine in vitro cytotoxicity of small molecules. This particular assay uses a human lymphoblastoid cell line (LYMP2-013) purchased from Coriell Institute for Medical Research.
NCGC Assay Protocol Summary:
The CellTiter-Glo luminescent cell viability assay (Promega) is a homogeneous method to measure the number of viable cells in culture. The end point readout of this assay is based on quantitation of intracellular ATP, an indicator of metabolic activity, using the luciferase reaction. Luciferase catalyzes the oxidation of beetle Luciferin to oxyluciferin and light in the presence of ATP. The luminescent signal is proportional to amount of ATP present.
Using the CellTiter-Glo luminescent cell viability assay, the amount of cellular ATP was measured in the lymphoblastoid cell line with complete culture medium following compound treatment for 24 hours. The assay was performed in opaque white Kalypsys 1536-well plates. In the screen, tetraoctylammonium bromide was used as positive control. Library compounds were measured for their ability to cause acute toxicity in the cell line, as reflected by a decrease in intracellular ATP levels, in a concentration-dependent manner. […] AC50 values were determined from concentration-response data modeled with the standard Hill equation.
qHTS protocol for CellTiter Glo lymphoblastoid cellular assay
[Step] [Parameter] [Value] [Description]
1. Reagent; 5 uL; 2500 lymphoblastoid cells/well
2. Time; 5 hr; 37 C incubation
4. Controls; 23 nL; Tetraoctylammonium bromide 6.4pM to 92 uM
5. Time; 24 hr; 37 C incubation
6. Reagent; 5 uL; CellTiter Glo reagent
7. Time; 30 min; Room Temperature
8. Detection; Luminescence; Viewlux plate reader
Keywords: cell viability, cytotoxicity, lymphoblastoid cell line, luminescence, NTPHTS, NTPHTS_NCGC, NIEHS, DSSTox, MLSMR, MLSCN, NIH Roadmap, qHTS, NCGC
Potency means the concentration at half of the fitted maximal effect.

Row | SMILES | Potency
1 | CCCC(=O)c1cc(O)c(O)cc1O | inactive
2 | CCCCCCCCCCCCCCCC[n+]1ccccc1 | 25.1 µM (active)
3 | Brc1ccccc1-c1ccccc1 | inactive
4 | Nc1ccc(O)cc1 | 50.1 µM (active)
5 | CC(C)(C)c1ccc(O)c(O)c1 | 39.8 µM (active)
6 | CC(C)C(C)(C)C(C)(C)C(C)(C)S | inactive
7 | CC(C)(c1ccc(O)cc1)c1ccc(O)cc1 | inactive
8 | c1ccc2occc2c1 | inactive
9 | Cc1cc(C(C)(C)C)c(O)c(C(C)(C)C)c1 | inactive
10 | C1=CC2C3C=CC(C3)C2C1 (stereo not given) | inactive
11 | Nc1cccc2c(N)cccc12 | inactive
12 | O=C(NO)c1ccccc1 | inactive
13 | Nc1c2ccccc2nc2ccccc12 | 12.6 µM (active)
14 | OCc1c[nH]c2ccccc12 | inactive
15 | O=C(Oc1ccccc1)c1ccccc1O | inactive
16 | CCCCC(CC)COC(=O)c1ccccc1C(=O)O (stereo not given) | inactive
17 | COc1cc(C=O)ccc1O | inactive
18 | O=C(c1ccccc1)c1ccccc1 | inactive
19 | Oc1ccccc1 | inactive
20 | Cc1ccc(O)cc1 | inactive

Source: PubChem BioAssay (NCATS)
